# Measured values reported in paper PMC8384837, “Expanding the binding specificity for RNA recognition by a PUF domain”.
# How the values were obtained:
# Experiment in all cases: yeast three-hybrid, YBZ-1, SC-Leu-His + 0.5 mM 3-AT, 4 days
# Settings in all cases: tags: N-Gal4 AD-HA kept; label: inside an RPR1-promoter hybrid RNA with tandem MS2 sites; ssRNA
# [1] = target: T1, PUM1 PUF domain R6-DFE (Homo sapiens, UniProt Q14671 828-1176, N1043D;Y1044F;Q1047E)
# T1 sequence: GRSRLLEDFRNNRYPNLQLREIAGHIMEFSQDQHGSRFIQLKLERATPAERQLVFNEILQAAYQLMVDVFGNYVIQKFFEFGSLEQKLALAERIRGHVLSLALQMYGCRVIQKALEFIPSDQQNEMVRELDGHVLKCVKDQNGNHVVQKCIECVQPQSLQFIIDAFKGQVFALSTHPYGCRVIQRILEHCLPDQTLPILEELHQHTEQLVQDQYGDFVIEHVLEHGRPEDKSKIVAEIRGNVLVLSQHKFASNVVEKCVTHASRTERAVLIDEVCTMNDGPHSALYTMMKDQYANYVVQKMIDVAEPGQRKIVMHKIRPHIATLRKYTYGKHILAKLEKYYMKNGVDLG
# How it was run: (§1)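 The interaction score is the log change in how often each variant appears, from input to selection. Frequencies came from PCR-amplified, Illumina-sequenced repeat regions of Pumilio-1 PUF domain libraries grown in strain YBZ-1 (LexA–MS2 coat fusion, HIS3 reporter) alongside matching RNA elements. Input plates were SC-Leu and selection plates were SC-Leu-His + 0.5 mM 3-AT, each for four days, and the log2 calculation used a pseudocount of 1 where a variant was absent.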
# [2] = target: PUM1 PUF domain R1-YMR (Homo sapiens, UniProt Q14671 828-1176, S863Y;R864M;Q867R)
# Chain of PUM1 PUF domain R1-YMR (Q14671 828-1176 S863Y/R864M/Q867R): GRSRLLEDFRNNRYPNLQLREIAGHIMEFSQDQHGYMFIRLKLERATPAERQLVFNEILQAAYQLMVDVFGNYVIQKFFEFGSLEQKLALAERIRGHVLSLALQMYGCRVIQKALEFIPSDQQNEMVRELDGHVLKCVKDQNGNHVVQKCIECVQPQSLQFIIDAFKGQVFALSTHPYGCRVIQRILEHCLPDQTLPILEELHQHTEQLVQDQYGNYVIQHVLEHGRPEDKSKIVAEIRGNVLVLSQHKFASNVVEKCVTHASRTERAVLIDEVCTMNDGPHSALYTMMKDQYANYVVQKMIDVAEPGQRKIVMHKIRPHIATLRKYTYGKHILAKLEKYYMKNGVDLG
# How it was run: as §1
# [3] = target: PUM1 PUF domain R4-PFV (Homo sapiens, UniProt Q14671 828-1176, N971P;H972F;Q975V)
# Chain of PUM1 PUF domain R4-PFV (Q14671 828-1176 N971P/H972F/Q975V): as the sequence (Q14671 828-1176 S863Y/R864M/Q867R) above, with Y36S, M37R, R40Q, N144P, H145F, Q148V counted along it
# How it was run: as §1
# [4] = target: PUM1 PUF domain R5-FRM (Homo sapiens, UniProt Q14671 828-1176, C1007F;Q1011M)
# How it was run: as §1
# [5] = target: PUM1 PUF domain R5-GMR (Homo sapiens, UniProt Q14671 828-1176, C1007G;R1008M;Q1011R)
# Chain of PUM1 PUF domain R5-GMR (Q14671 828-1176 C1007G/R1008M/Q1011R): as the sequence (Q14671 828-1176 S863Y/R864M/Q867R) above, with Y36S, M37R, R40Q, C180G, R181M, Q184R counted along it
# How it was run: as §1
# [6] = target: PUM1 PUF domain R8-KHW (Homo sapiens, UniProt Q14671 828-1176, N1122K;Y1123H;Q1126W)
# How it was run: as §1
# [7] = target: PUM1 PUF domain R8-TYK (Homo sapiens, UniProt Q14671 828-1176, N1122T;Q1126K)
# Chain of PUM1 PUF domain R8-TYK (Q14671 828-1176 N1122T/Q1126K): as the sequence (Q14671 828-1176 S863Y/R864M/Q867R) above, with Y36S, M37R, R40Q, N295T, Q299K counted along it
# How it was run: as §1
# [8] = target: PUM1 PUF domain R3-RRW (Homo sapiens, UniProt Q14671 828-1176, C935R;Q939W)
# How it was run: as §1
# [9] = target: PUM1 PUF domain R3-EFA (Homo sapiens, UniProt Q14671 828-1176, C935E;R936F;Q939A)
# How it was run: as §1
# [10] = target: PUM1 PUF domain R3-TSR (Homo sapiens, UniProt Q14671 828-1176, C935T;R936S;Q939R)
# How it was run: as §1
# [11] = target: PUM1 PUF domain R3-RVA (Homo sapiens, UniProt Q14671 828-1176, C935R;R936V;Q939A)
# How it was run: as §1
# [12] = target: PUM1 PUF domain R3-VYW (Homo sapiens, UniProt Q14671 828-1176, C935V;R936Y;Q939W)
# How it was run: as §1
# [13] = target: PUM1 PUF domain R2-GWF (Homo sapiens, UniProt Q14671 828-1176, N899G;Y900W;Q903F)
# How it was run: as §1
# [14] = target: PUM1 PUF domain R7-RKL (Homo sapiens, UniProt Q14671 828-1176, S1079R;N1080K;E1083L)
# How it was run: as §1
# [15] = target: PUM1 PUF domain R7-KRL (Homo sapiens, UniProt Q14671 828-1176, S1079K;N1080R;E1083L)
# How it was run: as §1
# [16] = target: PUM1 PUF domain R3-SGE (Homo sapiens, UniProt Q14671 828-1176, C935S;R936G;Q939E)
# How it was run: as §1
# [17] = target: PUM1 PUF domain R3-APA (Homo sapiens, UniProt Q14671 828-1176, C935A;R936P;Q939A)
# How it was run: as §1
# [18] = target: PUM1 PUF domain R5-IYG (Homo sapiens, UniProt Q14671 828-1176, C1007I;R1008Y;Q1011G)
# How it was run: as §1
# [19] = target: PUM1 PUF domain R4-GRN (Homo sapiens, UniProt Q14671 828-1176, N971G;H972R;Q975N)
# How it was run: as §1
# [20] = target: PUM1 PUF domain R4-APF (Homo sapiens, UniProt Q14671 828-1176, N971A;H972P;Q975F)
# How it was run: as §1
sequence,measurement,setting,value
GGCUAGAACUAGUGGAUCCCCCGGCGCCCGGCGGCUCGAGCCCGGGUAAGUGGAAAUAGUCUGCAUGCCGCCGGGCGCCAUGCCUGCAGGUCGACUCUAGAAAACAUG,binding signal,[1],2.5 log2 enrichment (interaction score)
GGCUAGAACUAGUGGAUCCCCCGGCGCCCGGCGGCUCGAGCCCGGGUAAGUGUAAAUCGUCUGCAUGCCGCCGGGCGCCAUGCCUGCAGGUCGACUCUAGAAAACAUG,binding signal,[2],6.92 log2 enrichment (interaction score)
GGCUAGAACUAGUGGAUCCCCCGGCGCCCGGCGGCUCGAGCCCGGGUAAGUGUAUAUAGUCUGCAUGCCGCCGGGCGCCAUGCCUGCAGGUCGACUCUAGAAAACAUG,binding signal,[3],6.87 log2 enrichment (interaction score)
GGCUAGAACUAGUGGAUCCCCCGGCGCCCGGCGGCUCGAGCCCGGGUAAGUGUCAAUAGUCUGCAUGCCGCCGGGCGCCAUGCCUGCAGGUCGACUCUAGAAAACAUG,binding signal,[4],2.1 log2 enrichment (interaction score)
same,binding signal,[5],3.28 log2 enrichment (interaction score)
GGCUAGAACUAGUGGAUCCCCCGGCGCCCGGCGGCUCGAGCCCGGGUAAGCGUAAAUAGUCUGCAUGCCGCCGGGCGCCAUGCCUGCAGGUCGACUCUAGAAAACAUG,binding signal,[6],5.39 log2 enrichment (interaction score)
same,binding signal,[7],2.07 log2 enrichment (interaction score)
GGCUAGAACUAGUGGAUCCCCCGGCGCCCGGCGGCUCGAGCCCGGGUAAGUGUAAUUAGUCUGCAUGCCGCCGGGCGCCAUGCCUGCAGGUCGACUCUAGAAAACAUG,binding signal,[8],3.94 log2 enrichment (interaction score)
same,binding signal,[9],3.24 log2 enrichment (interaction score)
same,binding signal,[10],2.25 log2 enrichment (interaction score)
same,binding signal,[11],2.31 log2 enrichment (interaction score)
same,binding signal,[12],4.86 log2 enrichment (interaction score)
GGCUAGAACUAGUGGAUCCCCCGGCGCCCGGCGGCUCGAGCCCGGGUAAGUGUACAUAGUCUGCAUGCCGCCGGGCGCCAUGCCUGCAGGUCGACUCUAGAAAACAUG,binding signal,[3],5.7 log2 enrichment (interaction score)
GGCUAGAACUAGUGGAUCCCCCGGCGCCCGGCGGCUCGAGCCCGGGUAAGUGUAAAAAGUCUGCAUGCCGCCGGGCGCCAUGCCUGCAGGUCGACUCUAGAAAACAUG,binding signal,[13],3.4 log2 enrichment (interaction score)
GGCUAGAACUAGUGGAUCCCCCGGCGCCCGGCGGCUCGAGCCCGGGUAAGUGUAAAUUGUCUGCAUGCCGCCGGGCGCCAUGCCUGCAGGUCGACUCUAGAAAACAUG,binding signal,[2],4.12 log2 enrichment (interaction score)
GGCUAGAACUAGUGGAUCCCCCGGCGCCCGGCGGCUCGAGCCCGGGUAAGGGUAAAUAGUCUGCAUGCCGCCGGGCGCCAUGCCUGCAGGUCGACUCUAGAAAACAUG,binding signal,[7],3.38 log2 enrichment (interaction score)
GGCUAGAACUAGUGGAUCCCCCGGCGCCCGGCGGCUCGAGCCCGGGUAAGUUUAAAUAGUCUGCAUGCCGCCGGGCGCCAUGCCUGCAGGUCGACUCUAGAAAACAUG,binding signal,[14],4.32 log2 enrichment (interaction score)
same,binding signal,[15],5.24 log2 enrichment (interaction score)
GGCUAGAACUAGUGGAUCCCCCGGCGCCCGGCGGCUCGAGCCCGGGUAAGUGUAAGUAGUCUGCAUGCCGCCGGGCGCCAUGCCUGCAGGUCGACUCUAGAAAACAUG,binding signal,[16],4.96 log2 enrichment (interaction score)
same,binding signal,[11],0.81 log2 enrichment (interaction score)
GGCUAGAACUAGUGGAUCCCCCGGCGCCCGGCGGCUCGAGCCCGGGUAAGUGUUAAUAGUCUGCAUGCCGCCGGGCGCCAUGCCUGCAGGUCGACUCUAGAAAACAUG,binding signal,[5],1.23 log2 enrichment (interaction score)
GGCUAGAACUAGUGGAUCCCCCGGCGCCCGGCGGCUCGAGCCCGGGUAAGUCUAAAUAGUCUGCAUGCCGCCGGGCGCCAUGCCUGCAGGUCGACUCUAGAAAACAUG,binding signal,[14],3.94 log2 enrichment (interaction score)
same,binding signal,[15],5.65 log2 enrichment (interaction score)
GGCUAGAACUAGUGGAUCCCCCGGCGCCCGGCGGCUCGAGCCCGGGUAAGUGUAAAUAGUCUGCAUGCCGCCGGGCGCCAUGCCUGCAGGUCGACUCUAGAAAACAUG,binding signal,[6],3.88 log2 enrichment (interaction score)
same,binding signal,[3],6.08 log2 enrichment (interaction score)
same,binding signal,[2],2.85 log2 enrichment (interaction score)
same,binding signal,[17],2.14 log2 enrichment (interaction score)
same,binding signal,[18],4.13 log2 enrichment (interaction score)
same,binding signal,[19],2.76 log2 enrichment (interaction score)
same,binding signal,[20],3.52 log2 enrichment (interaction score)
same,binding signal,[12],6.32 log2 enrichment (interaction score)
same,binding signal,[4],3.16 log2 enrichment (interaction score)
same,binding signal,[5],0.88 log2 enrichment (interaction score)
same,binding signal,[7],2.62 log2 enrichment (interaction score)
